Activity calls are given as the source filed them. Unless noted, no rule for the calls is given here.
Experiments:
[1] = resazurin metabolic signal in HepG2 cells – cell-based, resazurin fluorescence, 24 h, PK04 Diversity Set, profiling panel (AID 1172); conditions: HepG2 viability, higher = more signal
[2] = budding yeast growth changes without added modifier – OD600, strain BY4716, 24 h, basal condition, primary screen (AID 1173); conditions: S. cerevisiae BY4716 growth, OD600, 24 h; higher = more signal, called active from +8 up or from −8 down
[3] = viability profiling in MM1S myeloma cells – cell-based, resazurin fluorescence, basal, 24 h, PK04 Diversity Set, profiling panel (AID 1174); conditions: higher = more signal, called active from +8 up or from −8 down;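 also: MM1S multiple myeloma cell line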
[4] = target: Dihydroorotate dehydrogenase (quinone), mitochondrial (Plasmodium falciparum (isolate 3D7)) (UniProt Q08210); test: inhibition of P. falciparum DHODH – biochemical, C-terminal His tag, absorbance 600 nm, primary screen (AID 1175); conditions: PfDHODH enzyme, DCIP absorbance 600 nm; higher = more signal, called active from +8 up or from −8 down;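 also: recombinant parasite enzyme with a five histidine tag at its C terminus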
[5] = inhibition of PAO1 biofilm formation – strain PAO1, LB-PBS medium, absorbance 600 nm, primary screen (AID 1176); conditions: P. aeruginosa PAO1 growth/biofilm, A600, 12 h; higher = more signal
[6] = growth modulation of vineyard yeast isolate – strain RM11-1a, OD600, basal, 24 h, primary screen (AID 1177);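 also: cultures grown under basal conditions with no added stressor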; conditions: S. cerevisiae RM11-1a growth, OD600, 24 h; higher = more signal, called active from +8 up or from −8 down
[7] = growth of efflux-deficient E. coli DRC39 – strain DRC39, OD650, 24 h, E. coli filamentation inducers, primary screen (AID 1178);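 also: growth measured as culture turbidity by optical density at 650 nm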; conditions: E. coli DRC39 acrAB, higher = more signal, called active from +8 up or from −8 down
[8] = growth of efflux-deficient E. coli DRC39 – strain DRC39, OD650, 48 h, E. coli filamentation inducers, primary screen (AID 1179);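 also: screen aims at cell division blockers that make cells filament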; conditions: E. coli DRC39 delta-acrAB growth, higher = more signal, called active from +8 up or from −8 down
[9] = viability profiling in RPMI8226 myeloma cells – cell-based, resazurin fluorescence, basal, 24 h, PK04 Diversity Set, profiling panel (AID 1180); conditions: higher = more signal;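 also: RPMI8826 multiple myeloma cell line at 5000 cells per well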
[10] = target: E3 ubiquitin-protein ligase XIAP (Homo sapiens) (UniProt P98170); test: small molecules binding XIAP protein – biophysical, small-molecule microarray, fluorescence 635 nm, primary screen (AID 1181); conditions: higher = more signal;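 also: score merges 667 nm emission and signal to noise over triplicate slides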
[11] = test system: XIP peptide (Xip251-270) binding; test: XIP fragment 251-270 binding compounds – biochemical, small-molecule microarray, fluorescence 635/667 nm, 0.1 µg/mL protein, primary screen (AID 1182); conditions: fluorescent protein binding, 635 nm, higher = more signal, called active from +8 up or from −8 down
[12] = test system: XIP peptide (Xip251-270); test: compounds binding XIP fragment 251-270 – biochemical, small-molecule microarray, fluorescence 635/667 nm, 0.5 µg/mL protein, primary screen (AID 1183); conditions: fluorescence 635 nm, higher = more signal
[13] = blood-stage malaria parasite viability loss – strain 3D7, DAPI fluorescence, 100 nL, primary screen (AID 1184);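 also: parasites grown inside human red blood cells in medium with human serum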; conditions: P. falciparum 3D7 growth, 3 d, higher = more signal
[14] = target: Homeobox protein Hox-A13 (Mus musculus) (UniProt Q62424); test: disruptors of Hoxa13 oligonucleotide interaction – biochemical, fluorescence polarization, labeled oligonucleotide, primary screen (AID 1185); conditions: Hoxa13:DNA binding, 15 min, higher = more signal, called active from +8 up or from −8 down
[15] = blockers of DNA damage checkpoint Chk1 activation – imaging, HeLa, hydroxyurea, phospho-Chk1 antibody, percent positive cells, primary screen (AID 1186); conditions: hydroxyurea-induced phospho-Chk1 immunofluorescence imaging, higher = more signal
[16] = blockers of DNA damage checkpoint Chk1 activation – imaging, HeLa, hydroxyurea, phospho-Chk1 nuclear intensity, primary screen (AID 1187); conditions: hydroxyurea-induced phospho-Chk1 immunofluorescence imaging, higher = more signal

Sequence of Homeobox protein Hox-A13 (Mus musculus) (Q62424 whole entry, looked up): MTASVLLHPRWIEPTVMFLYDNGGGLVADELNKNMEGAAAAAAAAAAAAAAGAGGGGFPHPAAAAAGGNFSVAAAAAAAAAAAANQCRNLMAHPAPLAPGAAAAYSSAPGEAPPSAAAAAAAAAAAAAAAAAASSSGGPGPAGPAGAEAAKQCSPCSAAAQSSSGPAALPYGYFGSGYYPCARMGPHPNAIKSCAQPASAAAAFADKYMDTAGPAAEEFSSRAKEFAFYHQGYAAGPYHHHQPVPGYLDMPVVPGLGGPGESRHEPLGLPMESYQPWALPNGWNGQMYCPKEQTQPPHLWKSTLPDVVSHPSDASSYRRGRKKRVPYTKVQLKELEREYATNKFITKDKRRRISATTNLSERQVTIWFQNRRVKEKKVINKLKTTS
Sequence of Dihydroorotate dehydrogenase (quinone), mitochondrial (Plasmodium falciparum (isolate 3D7)) (Q08210 whole entry, looked up): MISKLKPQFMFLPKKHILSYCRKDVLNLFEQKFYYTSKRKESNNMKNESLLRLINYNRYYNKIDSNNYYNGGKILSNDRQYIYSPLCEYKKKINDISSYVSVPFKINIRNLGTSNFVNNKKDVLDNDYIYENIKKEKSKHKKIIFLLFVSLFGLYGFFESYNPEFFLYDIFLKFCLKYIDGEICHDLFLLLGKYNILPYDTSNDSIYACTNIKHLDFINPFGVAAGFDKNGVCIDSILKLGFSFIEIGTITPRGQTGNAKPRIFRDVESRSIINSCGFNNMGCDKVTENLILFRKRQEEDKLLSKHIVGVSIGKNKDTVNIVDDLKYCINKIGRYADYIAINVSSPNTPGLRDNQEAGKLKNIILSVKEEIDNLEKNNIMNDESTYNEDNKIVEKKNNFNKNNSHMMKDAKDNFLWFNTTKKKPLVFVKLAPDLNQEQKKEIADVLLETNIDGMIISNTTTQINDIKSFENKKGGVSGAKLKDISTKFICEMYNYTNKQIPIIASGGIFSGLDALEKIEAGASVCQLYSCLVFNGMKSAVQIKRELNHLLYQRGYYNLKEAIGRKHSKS
Sequence of E3 ubiquitin-protein ligase XIAP (Homo sapiens) (P98170 whole entry, looked up, the tested form may be a part): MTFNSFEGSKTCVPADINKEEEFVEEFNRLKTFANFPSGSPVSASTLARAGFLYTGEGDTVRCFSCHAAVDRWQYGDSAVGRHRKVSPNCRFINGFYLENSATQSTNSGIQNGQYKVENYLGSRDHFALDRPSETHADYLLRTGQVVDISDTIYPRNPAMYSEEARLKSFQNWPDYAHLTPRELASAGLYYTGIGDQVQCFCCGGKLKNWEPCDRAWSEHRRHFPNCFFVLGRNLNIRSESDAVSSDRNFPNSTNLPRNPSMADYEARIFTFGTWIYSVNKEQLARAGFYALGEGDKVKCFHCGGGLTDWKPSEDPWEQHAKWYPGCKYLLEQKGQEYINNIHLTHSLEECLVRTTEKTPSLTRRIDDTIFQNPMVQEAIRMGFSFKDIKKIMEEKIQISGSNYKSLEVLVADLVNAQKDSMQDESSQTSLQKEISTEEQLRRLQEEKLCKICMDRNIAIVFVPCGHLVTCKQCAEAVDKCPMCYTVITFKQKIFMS

Row | Structure (SMILES) | z-score [1] | z-score [2] | z-score [3] | composite z-score [4] | z-score [5] | z-score [6] | z-score [7] | z-score [8] | z-score [9] | composite z-score [10] | composite z-score [11] | composite z-score [12] | z-score [13] | z-score [14] | z-score [15] | z-score [16]
1 | COCC1=C2[C@@H](CCc3ccccc3)OB(O)C[C@@H]2[C@@H]2C(=O)N(Cc3ccccc3)C(=O)[C@@H]2C1 | 0.0373 | -1.69 (inactive) | -0.278 (inactive) | -0.345 (inactive) | -0.177 (inactive) | -1.06 (inactive) | -0.0682 (inactive) | -0.0309 (inactive) | -0.039 | -0.231 | -0.653 (inactive) | -0.538 | 1.22 | -7.4 (inactive) | 0.141 (inactive) | 0.381 (inactive)
2 | Cc1ccc(S[C@]2(C(=O)NCC(C)C)CC(=O)N(Cc3ccccc3)[C@@H]2c2ccc(CO)cc2I)cc1 | -0.629 | -1.51 (inactive) | -1.73 (inactive) | 0.47 (inactive) | 0.282 (inactive) | 0.341 (inactive) | -0.0655 (inactive) | -0.553 (inactive) | -1.89 | 0.0583 | 0.0656 (inactive) | 0.292 | -0.769 | -3.29 (inactive) | 0.292 (inactive) | 0.556 (inactive)
3 | O=C1OCCC=C[C@H]2OC34C=CCN(Cc5ccccc5)C(=O)[C@H]3N(CCCCCO)C(=O)[C@@H]4C12 (stereo not given in full) | 1.12 | -0.266 (inactive) | 1.61 (inactive) | -1.12 (inactive) | 0.357 (inactive) | 0.484 (inactive) | 1.24 (inactive) | 0.927 (inactive) | 1.4 | 0.13 | 1.16 (inactive) | -0.0335 | 0.0195 | -4.46 (inactive) | -0.218 (inactive) | 0.534 (inactive)
4 | CN1CCC(CCCO)=CC1c1ccc(CN2CCCC2)cc1 (stereo not given) | 0.106 | -1.33 (inactive) | -0.202 (inactive) | -0.27 (inactive) | 0.661 (inactive) | -0.0607 (inactive) | 0.0543 (inactive) | 0.201 (inactive) | -0.304 | 0.194 | 0.426 (inactive) | 0.506 | -1.18 | -2.07 (inactive) | 0.56 (inactive) | 0.903 (inactive)
5 | CC(C)(C)OC(=O)CC[C@]1(C(=O)N2CCCCC2)N=C(c2ccc(OCCCO)cc2)O[C@H]1c1ccccc1N=[N+]=[N-] | 0.188 | 0.367 (inactive) | -1.79 (inactive) | 0.107 (inactive) | 0.466 (inactive) | 1.01 (inactive) | 1.82 (inactive) | 1.04 (inactive) | -1.32 | -0.0304 | 0.282 (inactive) | 0.71 | -1.75 | -2.92 (inactive) | -0.0036 (inactive) | 0.212 (inactive)
6 | CC(C)CNC(=O)[C@@]1(c2ccc([N+](=O)[O-])cc2)CC(=O)N(CC23CC4CC(CC(C4)C2)C3)[C@@H]1c1ccc(CO)cc1 | -1.69 | -0.565 (inactive) | -2.08 (inactive) | -1.23 (inactive) | 0.913 (inactive) | -0.813 (inactive) | 0.629 (inactive) | 1.25 (inactive) | -3.32 | -0.193 | 1.1 (inactive) | 0.796 | 0.0716 | -4.17 (inactive) | -0.471 (inactive) | -0.141 (inactive)
7 | COc1ccc([Si](C)(C)[C@@H]2[C@@H](CC(=O)N3CCC[C@H]3CO)O[C@]3(C(=O)N(C)c4c(Br)cc(C)cc43)[C@H]2C)cc1 | 0.27 | -1.62 (inactive) | 0.62 (inactive) | -1.88 (inactive) | 0.331 (inactive) | -1 (inactive) | 0.233 (inactive) | 0.0205 (inactive) | -0.128 | 0.287 | 0.0849 (inactive) | 0.507 | -0.949 | -6.11 (inactive) | -0.477 (inactive) | -0.466 (inactive)
8 | Cc1c(NC(=O)CC#N)c(=O)n(-c2ccccc2)n1C | 1.02 | -0.267 (inactive) | 1.07 (inactive) | -0.544 (inactive) | 0.531 (inactive) | -1.25 (inactive) | 1.37 (inactive) | 1.47 (inactive) | 0.526 | 0.0345 | 0.248 (inactive) | 0.0029 | -0.0049 | -0.631 (inactive) | 0.123 (inactive) | 0.239 (inactive)
9 | C=C[C@@H](COC(C)=O)N(Cc1ccc([N+](=O)[O-])cc1)S(=O)(=O)c1ccc(Br)cc1 | 0.835 | -0.367 (inactive) | 0.417 (inactive) | -1.01 (inactive) | -0.801 (inactive) | 1.19 (inactive) | 1.01 (inactive) | 0.469 (inactive) | 1.49 | 0.0345 | 0.13 (inactive) | 0.656 | 0.242 | -3.25 (inactive) | -0.617 (inactive) | -0.411 (inactive)
10 | C=CCC(OC(C)=O)[C@@H]1[C@@H](N(Cc2cc3ccccc3o2)C(=O)c2ccc(C)cc2)c2cc(OCCCO)ccc2N1C(=O)c1ccc2ccccc2c1 (stereo not given in full) | 0.792 | -0.195 (inactive) | 0.951 (inactive) | -0.375 (inactive) | -0.583 (inactive) | 0.0749 (inactive) | 0.786 (inactive) | 1.02 (inactive) | 1.72 | 0.0015 | -0.014 (inactive) | -0.152 | -0.585 | -1.33 (inactive) | -0.252 (inactive) | 0.0758 (inactive)
